Results reported in PubChem BioAssay (NCATS).
“And” between values parts separate entries of the source, which are not always exact repeats. Identical values can stand only once. Records with an inconclusive call do not appear. The source made the active and inactive calls. Unless noted, the call rests on the fitted dose curve; in most records, active means well fitted curve in the direction sought with a large enough effect; inconclusive means small, poorly fitted or top-dose-only effect, or another doubt; inactive means no such curve, though single readings can be large; an effect the other way counts as inactive or inconclusive.

What was measured:
[1] = Cell Viability - N2a (AID 540); settings: N2a mouse neuroblastoma cell viability; activity change, negative = cytotoxicity: at 92.2 µM (top of the series);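 further: cells exposed to compound for 40 h at 37 °C; plate controls were DMSO alone for no effect and tamoxifen control for full effect; nearly all actives have a fitted effect of over 45% in size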
Procedure, shortened: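 Cytotoxicity was scored as loss of cellular ATP in N2a cells, a mouse neuroblastoma line. Compounds are applied in a qHTS concentration series for 40 hr at 37 °C.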

[2] = Cellular Toxicity (caspase-3) BJ (AID 658);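 further: 0% = DMSO basal and 100% = 10 µM staurosporine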
Procedure, shortened: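 Caspase-Glo 3/7 luminescence, read 1 hr after reagent at room temperature, in normal BJ fibroblasts exposed 16 hours at 37 °C. AC50 values from Hill-equation concentration-response, scaled between DMSO basal and 10 uM staurosporine as 100%.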

[3] = qHTS assay for small molecule antagonists of peroxisome proliferator-activated receptor delta signaling (AID 588535; active means well fitted inhibition curve with a large enough effect in the signal ratio, with a control signal flat, not every such curve was filed as active; the % refers to the signal ratio;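 on max response: cells co-treated with a PPAR-delta agonist as stimulator during compound exposure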); settings: HEK293T PPARd-UAS-bla, beta-lactamase FRET ratio, 18 h; 460 nm channel
Procedure, shortened: (§1)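 Titrations were run on PPAR-delta-UAS-bla HEK293T cells in charcoal/dextran-stripped serum, incubated 18 h at 37 C. CCF4 fluorescence (460/530 nm) after 2 h RT; Hill equation yields IC50 and maximal response.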

[4] = molecular target: Peroxisome proliferator-activated receptor delta (Homo sapiens) (UniProt Q03181); test: as above
Procedure, shortened: as §1

[5] = molecular target: Vitamin D3 receptor (Homo sapiens) (UniProt P11473); test: qHTS assay for small molecule antagonists of vitamin D receptor signaling (AID 588541; calls by dose curve;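 further: receptor activated by calcitriol during compound treatment; on the % scale 0 is the no-effect control and ±100 the full control effect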)
Procedure, shortened: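 Antagonist-mode beta-lactamase reporter assay: HEK293T VDR-UAS-bla cells were exposed to titrated compound alongside 1-alpha,25-dihydroxyvitamin D3 at 3 nM final for 16 h. Values were normalized to the 50 nM agonist control and DMSO basal, with IC50 and efficacy from Hill equation fits.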

[6] = molecular target: Voltage-gated inwardly rectifying potassium channel KCNH2 (Homo sapiens) (UniProt Q12809); test: qHTS Assay for Small Molecule Inhibitors of the Human hERG Channel Activity (AID 588834);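 further: top concentration of the series differs between compounds; on the % scale 0 is the no-effect control and ±100 the full control effect; lower thallium flux fluorescence means stronger hERG block; nearly all actives have a fitted effect of over 50% in size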
Procedure, shortened: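 Thallium-flux (FluxOR) read-out on FDSS: fluorescence read 10 s before and 2 min after stimulation buffer. hERG-BacMam-transduced U2OS cells, compound exposure about 10 min. AC50 by standard Hill equation.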

[7] = qHTS assay for small molecule agonists of the antioxidant response element (ARE) signaling pathway (AID 651741; active means well fitted activation curve with a large enough effect in the signal ratio; the % refers to the signal ratio; further: potency means the concentration at half of the fitted maximal effect; on activation: % of control where 0% means no effect)
Procedure, shortened: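 Beta-lactamase reporter under ARE control in HepG2 cells, 2,000 per well, was induced by 16 h compound treatment at 37 C. Read-out was fluorescence from LiveBLAzer B/G FRET substrate after 2 h at room temperature.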

[8] = qHTS assay for small molecule activators of the nuclear factor-kappa B (NF-kB) signaling pathway (AID 651749; active means well fitted activation curve with a large enough effect in the signal ratio; the % refers to the signal ratio; further: % of control where 0% means no effect); settings: NF-kB-bla ME-180 cells, beta-lactamase FRET ratio, 16 h; stronger effect = higher value
Procedure, shortened: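 Activation measured after 16 hr compound treatment at 37C, 5% CO2, of 2,000 ME-180 cells/well stably expressing an NF-kB response element–driven beta-lactamase reporter, via FRET-disruption fluorescence.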

[9] = qHTS assay for small molecule disruptors of the mitochondrial membrane potential - 1 hr assay (AID 651754; calls by dose curve; further: nearly all actives have a fitted effect of over 35% in size; further: potency means the concentration at half of the fitted maximal effect)
Procedure, shortened: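 Loss of mitochondrial potential shifts the cationic dye from red mitochondrial aggregates to green cytoplasmic monomers. Cells (HepG2) are treated with compound for 1 hr before a 30 min dye incubation at 37C.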

[10] = qHTS assay for environmental chemicals that activate the Aryl hydrocarbon Receptor (AhR) signaling pathway (AID 651777); settings: 1A2-DRE human hepatoma cells, luciferase, 24 h; activation: stronger effect = higher value; further: nearly all actives have a fitted effect of over 15% in size; further: potency means the concentration at half of the fitted maximal effect; on activation: % of control where 0% means no effect
Procedure, shortened: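 Reporter gene assay: hepatoma cells with DRE/CYP1A2-luciferase, 24 hr compound incubation at 37 C, 5% CO2, luminescence after One-Glo (30 min, RT).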

[11] = molecular target: Nuclear receptor ROR-gamma (Homo sapiens) (UniProt P51449); test: qHTS assay for small molecule antagonists of the retinoid-related orphan receptor gamma (ROR-gamma) signaling pathway (AID 651802);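 further: CHO cells with doxycycline-induced ROR-gamma expression; on the % scale 0 is the no-effect control and ±100 the full control effect; nearly all actives have a fitted effect of over 60% in size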
Procedure, shortened: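 Steps: cells dispensed; compound or DMSO transferred by pin tool; doxycycline added to induce the ROR response element-driven luciferase; plates held 16hr at 37C; ONE-Glo added and luminescence measured.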

[12] = qHTS assay for small molecule antagonists of the retinoid-related orphan receptor gamma (ROR-gamma) signaling pathway - cell viability counter screen (AID 720652; active means well fitted curve in the direction sought with a large enough effect in the repeat runs; an effect the other way counts as inactive or inconclusive;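 further: CHO reporter cells with doxycycline-induced ROR-gamma expression; compound exposure lasted 16 hr before ATP read; on the % scale 0 is the no-effect control and ±100 the full control effect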)
Procedure, shortened: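 Steps: seed CHO cells bearing TET-inducible ROR and ROR response element-luciferase; rest 5 hr at 37 C; add compound, then doxycycline; incubate 16 hr; add CellTiter-Glo and read luminescence as ATP-based viability.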

[13] = molecular target: Cytochrome P450 3A4 (Homo sapiens) (UniProt P08684); test: qHTS Assay for Inhibitors and Substrates of Cytochrome P450 3A4 (AID 884); further: nearly all actives have a fitted effect of over 50% in size; further: potency means the concentration at half of the fitted maximal effect
Procedure, shortened: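 Luminescent readout of luciferin produced by CYP3A4 (20 nM) dealkylation of Luciferin-PPXE, 25 uM (its KM). NADPH-driven reaction ran 60 min at RT after 10 min compound preincubation; data scaled to 57 uM ketoconazole as 100% inhibition.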

[14] = molecular target: Glucocorticoid receptor (Homo sapiens) (UniProt P04150); test: qHTS assay for small molecule agonists of glucocorticoid receptor signaling (AID 588532; active means well fitted curve in the direction sought with a large enough effect in the signal ratio, with a control signal flat; the % refers to the signal ratio;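 further: 100% = dexamethasone at 0.1 µM and 0% = DMSO only wells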); settings: HeLa MMTV-bla, beta-lactamase ratio, agonist, 18 h; stronger effect = higher value; percent of dexamethasone control, DMSO zero
Procedure, shortened: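 Agonist-mode qHTS: GRE-driven beta-lactamase in HeLa cells exposed 18 h to titrated compounds (up to 92 uM), then CCF4 ratio read after 2 h at RT; Hill-fitted EC50, efficacy relative to 0.1 uM dexamethasone.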

[15] = molecular target: Glucocorticoid receptor (Homo sapiens) (UniProt P04150); test: qHTS assay for small molecule antagonists of glucocorticoid receptor signaling (AID 588533; active means well fitted inhibition curve with a large enough effect in the signal ratio, with a control signal flat, not every such curve was filed as active; the % refers to the signal ratio;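 further: cells stimulated with 2 nM dexamethasone as agonist; on the % scale 0 is the no-effect control and ±100 the full control effect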)
Procedure, shortened: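 Antagonist-mode qHTS: compound titrations added to GRE-bla HeLa cells, then dexamethasone 2 nM final; 18 h, 37 C. CCF4 FRET fluorescence normalized to dexamethasone and DMSO; IC50 from Hill fit.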

[16] = molecular target: Peroxisome proliferator-activated receptor delta (Homo sapiens) (UniProt Q03181); test: qHTS assay for small molecule agonists of peroxisome proliferator-activated receptor delta signaling (AID 588534; calls by dose curve;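 further: 0% = DMSO basal wells and 100% = positive control agonist at 10 µM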)
Procedure, shortened: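 Agonist-mode qHTS; reporter cells, 5 hrs 37 C pre-incubation; compound titration, 18 hrs 37 C; CCF4 dye, 2 hrs RT; fluorescence read. EC50/efficacy via Hill fit.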

[17] = molecular target: Peroxisome proliferator-activated receptor gamma (Homo sapiens) (UniProt P37231); test: qHTS assay for small molecule antagonists of peroxisome proliferator-activated receptor gamma signaling (AID 588537; active means well fitted inhibition curve with a large enough effect in the signal ratio, with a control signal flat, not every such curve was filed as active; the % refers to the signal ratio;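 further: reporter cells co-stimulated with 50 nM rosiglitazone agonist during compound treatment; % of control where 0% means no effect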)
Procedure, shortened: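 Antagonist-mode β-lactamase reporter screen run as a titration series. HEK293 PPARγ-UAS-bla cells are stimulated with rosiglitazone (50 nM final) for 16 h, then CCF4 is read at 460/530 nm. Data are scaled between DMSO and rosiglitazone and fitted to the Hill equation.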

[18] = qHTS assay for small molecule activators of the p53 signaling pathway (AID 651743; active means well fitted activation curve with a large enough effect in the signal ratio, not every such curve was filed as active; the % refers to the signal ratio; further: % of control where 0% means no effect); settings: HCT-116 p53RE-bla, beta-lactamase FRET ratio, 16 h; activation: stronger effect = higher value
Procedure, shortened: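 After 16 hours compound treatment at 37 C, HCT-116 cells stably expressing p53RE-driven beta-lactamase were loaded with LiveBLAzer B/G FRET substrate for 2 hours at room temperature. Fluorescence intensity served as the p53 activation read-out.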

[19] = molecular target: Estrogen receptor (Homo sapiens) (UniProt P03372); test: qHTS assay for small molecule antagonists of estrogen receptor alpha signaling (AID 588513; active means well fitted curve in the direction sought with a large enough effect in the signal ratio, with a control signal flat, not every such curve was filed as active; the % refers to the signal ratio; further: on the % scale 0 is the no-effect control and ±100 the full control effect)
Procedure, shortened: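 Beta-lactamase reporter, antagonist mode, HEK 293 GripTite cells; 0.5nM E2 stimulus, 18 h, 37 C; CCF4 dye 2 h RT; fluorescence. IC50 and efficacy from Hill fits, normalized to E2 and DMSO.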

[20] = molecular target: Estrogen receptor (Homo sapiens) (UniProt P03372); test: qHTS assay for small molecule agonists of estrogen receptor alpha signaling (AID 588514; calls by dose curve;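 further: 0% = vehicle only and 100% = reference agonist; nearly all actives have a fitted effect of over 70% in size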)
Procedure, shortened: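 Efficacy is expressed against 20 nM 17-beta-estradiol (100%) and DMSO basal (0%); EC50 from Hill equation. Assay: beta-lactamase reporter in ER-alpha-UAS-bla HEK 293 cells, 18 h compound incubation, CCF4 detection.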

Sequence of Vitamin D3 receptor (Homo sapiens) (P11473 whole entry, looked up): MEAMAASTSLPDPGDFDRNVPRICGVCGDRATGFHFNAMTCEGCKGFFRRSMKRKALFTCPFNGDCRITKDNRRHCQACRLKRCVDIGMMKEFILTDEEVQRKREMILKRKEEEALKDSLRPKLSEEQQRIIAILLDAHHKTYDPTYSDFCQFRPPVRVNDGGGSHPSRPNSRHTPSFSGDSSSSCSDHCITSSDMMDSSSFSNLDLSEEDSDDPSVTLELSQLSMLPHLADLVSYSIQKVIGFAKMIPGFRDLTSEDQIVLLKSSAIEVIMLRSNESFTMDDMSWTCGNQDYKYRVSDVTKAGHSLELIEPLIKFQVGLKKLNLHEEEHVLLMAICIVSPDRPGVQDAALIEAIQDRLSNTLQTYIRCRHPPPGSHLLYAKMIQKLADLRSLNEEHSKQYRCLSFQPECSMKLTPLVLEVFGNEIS
Sequence of Voltage-gated inwardly rectifying potassium channel KCNH2 (Homo sapiens) (Q12809 whole entry, looked up): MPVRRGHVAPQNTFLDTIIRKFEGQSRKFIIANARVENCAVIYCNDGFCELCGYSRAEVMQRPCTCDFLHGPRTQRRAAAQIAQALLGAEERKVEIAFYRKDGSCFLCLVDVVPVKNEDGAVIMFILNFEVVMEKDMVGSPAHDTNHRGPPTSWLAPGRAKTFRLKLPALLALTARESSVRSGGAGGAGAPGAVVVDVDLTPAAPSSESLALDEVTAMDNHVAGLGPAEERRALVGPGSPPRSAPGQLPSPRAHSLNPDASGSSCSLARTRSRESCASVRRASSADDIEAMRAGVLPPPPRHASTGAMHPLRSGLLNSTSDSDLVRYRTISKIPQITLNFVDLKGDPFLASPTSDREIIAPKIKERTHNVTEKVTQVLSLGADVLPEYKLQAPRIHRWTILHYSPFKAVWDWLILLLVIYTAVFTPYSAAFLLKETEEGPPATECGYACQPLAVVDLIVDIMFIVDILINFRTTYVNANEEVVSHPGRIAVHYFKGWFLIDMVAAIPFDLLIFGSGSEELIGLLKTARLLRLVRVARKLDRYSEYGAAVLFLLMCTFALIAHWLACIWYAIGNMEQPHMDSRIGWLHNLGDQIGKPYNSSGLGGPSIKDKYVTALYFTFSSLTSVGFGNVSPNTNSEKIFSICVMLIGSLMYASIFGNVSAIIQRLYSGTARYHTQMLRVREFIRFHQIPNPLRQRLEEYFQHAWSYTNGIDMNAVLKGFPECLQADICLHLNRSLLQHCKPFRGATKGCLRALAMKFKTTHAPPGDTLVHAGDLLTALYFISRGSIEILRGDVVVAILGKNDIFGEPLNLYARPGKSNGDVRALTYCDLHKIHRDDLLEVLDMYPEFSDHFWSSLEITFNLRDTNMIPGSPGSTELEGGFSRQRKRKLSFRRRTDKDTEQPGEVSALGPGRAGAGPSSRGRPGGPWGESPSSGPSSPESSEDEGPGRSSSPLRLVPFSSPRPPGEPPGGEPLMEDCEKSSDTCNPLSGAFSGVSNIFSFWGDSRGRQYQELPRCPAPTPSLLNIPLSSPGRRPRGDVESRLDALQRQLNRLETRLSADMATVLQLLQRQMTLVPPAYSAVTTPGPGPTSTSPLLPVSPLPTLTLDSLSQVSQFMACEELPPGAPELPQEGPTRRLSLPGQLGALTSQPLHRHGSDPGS
Sequence of Glucocorticoid receptor (Homo sapiens) (P04150 whole entry, looked up): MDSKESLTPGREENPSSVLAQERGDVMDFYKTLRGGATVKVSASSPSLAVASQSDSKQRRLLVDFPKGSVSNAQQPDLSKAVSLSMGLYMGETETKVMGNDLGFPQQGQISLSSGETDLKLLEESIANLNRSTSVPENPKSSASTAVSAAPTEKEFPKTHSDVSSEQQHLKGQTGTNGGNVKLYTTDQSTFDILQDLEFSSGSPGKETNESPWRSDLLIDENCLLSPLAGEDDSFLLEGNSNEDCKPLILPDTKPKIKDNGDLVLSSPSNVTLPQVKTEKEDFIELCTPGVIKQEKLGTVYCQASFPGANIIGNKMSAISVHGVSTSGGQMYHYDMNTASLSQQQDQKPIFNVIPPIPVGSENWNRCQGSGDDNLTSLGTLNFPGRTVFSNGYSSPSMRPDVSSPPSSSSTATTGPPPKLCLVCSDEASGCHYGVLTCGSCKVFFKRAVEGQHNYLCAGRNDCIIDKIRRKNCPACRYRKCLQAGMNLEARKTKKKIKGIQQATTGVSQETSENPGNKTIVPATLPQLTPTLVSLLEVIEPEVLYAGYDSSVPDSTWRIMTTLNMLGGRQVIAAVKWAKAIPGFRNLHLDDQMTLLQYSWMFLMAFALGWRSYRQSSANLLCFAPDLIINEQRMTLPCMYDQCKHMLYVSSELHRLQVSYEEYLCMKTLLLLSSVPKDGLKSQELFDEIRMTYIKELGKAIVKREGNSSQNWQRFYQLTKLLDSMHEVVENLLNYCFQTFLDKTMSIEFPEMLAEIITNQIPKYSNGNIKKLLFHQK
Sequence of Peroxisome proliferator-activated receptor gamma (Homo sapiens) (P37231 whole entry, looked up): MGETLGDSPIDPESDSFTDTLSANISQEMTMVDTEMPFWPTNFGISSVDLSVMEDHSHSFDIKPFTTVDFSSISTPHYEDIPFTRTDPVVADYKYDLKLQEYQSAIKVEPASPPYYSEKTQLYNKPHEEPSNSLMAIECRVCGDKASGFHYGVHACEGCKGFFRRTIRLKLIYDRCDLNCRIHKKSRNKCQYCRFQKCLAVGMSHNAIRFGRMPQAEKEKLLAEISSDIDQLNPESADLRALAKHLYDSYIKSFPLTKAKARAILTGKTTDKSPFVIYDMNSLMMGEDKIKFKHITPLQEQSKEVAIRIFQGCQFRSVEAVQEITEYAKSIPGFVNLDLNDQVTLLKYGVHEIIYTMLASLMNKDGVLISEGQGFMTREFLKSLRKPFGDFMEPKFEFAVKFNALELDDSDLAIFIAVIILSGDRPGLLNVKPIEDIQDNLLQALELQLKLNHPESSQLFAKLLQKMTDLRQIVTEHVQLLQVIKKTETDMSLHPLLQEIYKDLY
Sequence of Nuclear receptor ROR-gamma (Homo sapiens) (P51449 whole entry, looked up): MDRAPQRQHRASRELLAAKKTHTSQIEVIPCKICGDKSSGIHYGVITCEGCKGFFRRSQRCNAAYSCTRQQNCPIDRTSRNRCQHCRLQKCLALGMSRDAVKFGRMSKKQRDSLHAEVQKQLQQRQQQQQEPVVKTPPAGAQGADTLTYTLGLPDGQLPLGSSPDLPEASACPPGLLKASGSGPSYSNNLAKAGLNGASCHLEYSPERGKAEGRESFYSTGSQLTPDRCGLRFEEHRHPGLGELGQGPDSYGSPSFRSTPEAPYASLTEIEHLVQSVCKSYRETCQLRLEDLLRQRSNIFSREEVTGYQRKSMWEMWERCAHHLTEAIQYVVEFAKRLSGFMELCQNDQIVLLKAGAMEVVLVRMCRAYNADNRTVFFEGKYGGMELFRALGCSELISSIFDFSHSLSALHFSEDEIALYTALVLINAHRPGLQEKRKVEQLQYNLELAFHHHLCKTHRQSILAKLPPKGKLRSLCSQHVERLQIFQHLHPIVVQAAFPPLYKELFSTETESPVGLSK
Sequence of Peroxisome proliferator-activated receptor delta (Homo sapiens) (Q03181 whole entry, looked up): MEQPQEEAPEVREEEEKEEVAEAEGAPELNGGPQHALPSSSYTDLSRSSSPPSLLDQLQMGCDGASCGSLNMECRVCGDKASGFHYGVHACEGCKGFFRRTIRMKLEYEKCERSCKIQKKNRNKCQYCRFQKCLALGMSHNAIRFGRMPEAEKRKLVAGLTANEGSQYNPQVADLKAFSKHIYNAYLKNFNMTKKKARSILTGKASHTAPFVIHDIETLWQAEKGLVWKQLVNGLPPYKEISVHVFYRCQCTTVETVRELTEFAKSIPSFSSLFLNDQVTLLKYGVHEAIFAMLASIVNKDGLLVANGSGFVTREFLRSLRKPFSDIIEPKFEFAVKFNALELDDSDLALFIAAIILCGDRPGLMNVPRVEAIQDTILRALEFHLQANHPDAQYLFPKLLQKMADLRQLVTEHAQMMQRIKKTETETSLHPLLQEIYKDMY
Sequence of Estrogen receptor (Homo sapiens) (P03372 whole entry, looked up): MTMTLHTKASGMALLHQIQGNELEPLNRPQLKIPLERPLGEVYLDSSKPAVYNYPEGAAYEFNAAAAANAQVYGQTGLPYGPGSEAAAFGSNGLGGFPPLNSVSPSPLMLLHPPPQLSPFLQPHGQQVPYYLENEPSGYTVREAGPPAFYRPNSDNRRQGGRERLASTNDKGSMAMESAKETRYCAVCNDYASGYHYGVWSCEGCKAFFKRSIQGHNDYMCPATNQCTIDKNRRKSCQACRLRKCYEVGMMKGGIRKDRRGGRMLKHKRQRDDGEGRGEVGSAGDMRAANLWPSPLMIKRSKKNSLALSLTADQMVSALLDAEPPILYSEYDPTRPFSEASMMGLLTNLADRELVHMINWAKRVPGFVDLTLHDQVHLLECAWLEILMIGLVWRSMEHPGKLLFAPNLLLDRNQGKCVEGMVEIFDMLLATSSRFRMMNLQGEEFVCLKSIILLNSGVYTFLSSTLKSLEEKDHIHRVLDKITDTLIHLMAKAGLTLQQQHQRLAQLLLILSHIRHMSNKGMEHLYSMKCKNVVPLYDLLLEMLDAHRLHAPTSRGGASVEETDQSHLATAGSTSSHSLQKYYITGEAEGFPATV
Sequence of Cytochrome P450 3A4 (Homo sapiens) (P08684 whole entry, looked up): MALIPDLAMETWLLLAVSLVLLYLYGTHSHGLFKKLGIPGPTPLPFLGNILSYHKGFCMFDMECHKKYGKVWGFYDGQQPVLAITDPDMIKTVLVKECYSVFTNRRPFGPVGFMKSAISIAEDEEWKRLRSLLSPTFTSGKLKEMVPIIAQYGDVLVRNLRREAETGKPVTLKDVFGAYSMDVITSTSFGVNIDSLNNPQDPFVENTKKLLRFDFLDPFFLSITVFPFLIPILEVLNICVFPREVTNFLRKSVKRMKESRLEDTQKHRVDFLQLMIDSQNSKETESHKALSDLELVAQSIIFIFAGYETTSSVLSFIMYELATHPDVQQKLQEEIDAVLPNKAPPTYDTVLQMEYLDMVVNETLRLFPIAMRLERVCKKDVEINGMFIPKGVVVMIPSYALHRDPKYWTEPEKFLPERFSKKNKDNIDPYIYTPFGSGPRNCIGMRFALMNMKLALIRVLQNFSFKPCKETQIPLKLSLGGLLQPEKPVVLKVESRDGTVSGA

Clc1cccc2ccccc12
inactive: Potency [1] | outcome [2] | outcome [4] | outcome [5] | Potency [6] | Potency [7] | activation [8] 0.856% | Potency [9] | activation [10] -0.754% | Potency [11] | Potency [12]
-15.1%: max response [3]

N#CC(O)c1ccccc1 (configuration not stated)
6.88%: max response [3]
inactive: Potency [1] | outcome [2] | Potency [13] | activation [14] -0.987% | outcome [15] | outcome [16] | outcome [4] | Potency [17] | outcome [5] | Potency [7] | activation [8] 0.595% | activation [10] 0.286% | Potency [11] | Potency [12]

CN(C)C(=O)Nc1cccc(C(F)(F)F)c1
inactive: outcome [2] | Potency [13] | outcome [16] | outcome [4] | Potency [17] | outcome [5] | Potency [6] | Potency [7] | activation [18] 0.966% and 0.726% | activation [8] 0.0409% and 1.96% | Potency [9] | activation [10] -0.624% and 0.852% | Potency [11] | Potency [12]
-0.756% and 6.11%: max response [3]

ClC(Cl)c1ccccc1
17.7%: max response [3]
inactive: Potency [1] | Potency [13] | Potency [19] | Potency [20] | activation [14] -0.105% | outcome [15] | outcome [16] | outcome [4] | outcome [5] | Potency [6] | Potency [7] | activation [8] -0.312% | Potency [9] | activation [10] -2.06% | Potency [12]

C=CC(=O)OCCN(C)C
29.8%: max response [3]
inactive: Potency [1] | outcome [2] | Potency [13] | activation [14] 1.15% | outcome [16] | outcome [4] | outcome [5] | Potency [6] | Potency [7] | activation [18] 0.0499% | activation [8] -1.13% | Potency [9] | activation [10] 0.563% | Potency [11] | Potency [12]

Cc1ccc2c(c1N)C(=O)c1ccccc1C2=O
active: Potency [13] 5.01 µM | Potency [7] 21.1 µM and 17.2 µM | Potency [9] 2.66 µM | Potency [10] 28.2 µM
inactive: Potency [19] | activation [14] -11.3% and -4.68% | outcome [15] | outcome [16] | Potency [17] | activation [18] 7.91% and 8.94% | activation [8] 0.359% and 2.04% | Potency [11]

ClP(Cl)(Cl)(Cl)Cl
inactive: outcome [2] | Potency [13] | Potency [19] | Potency [20] | activation [14] -4.5% | outcome [15] | outcome [16] | outcome [5] | Potency [6] | Potency [7] | activation [18] -1.29% | activation [8] -0.207% | Potency [11] | Potency [12]

O=[N+]([O-])c1ccc(Cl)cc1
inactive: outcome [2] | Potency [13] | activation [14] -1.26% and -4.41% | outcome [15] | outcome [5] | Potency [7] | activation [18] 0.333% and 2.39% | activation [8] -0.791% and -0.89% | Potency [9] | activation [10] -0.207% and 4.63% | Potency [11]

C=COC(C)=O
inactive: Potency [1] | outcome [2] | Potency [13] | outcome [5] | Potency [6] | activation [8] -0.411% | Potency [9] | activation [10] 1.36% | Potency [11] | Potency [12]

Cc1ccc(N=C=O)cc1N=C=O
inactive: Potency [1] | outcome [2] | activation [14] 4.9% and -2.62% | outcome [15] | Potency [17] | Potency [6] | Potency [7] | activation [8] 0.173% and 0.839% | Potency [11] | Potency [12]
active: Potency [13] 15.8 µM
